ChEMBL document CHEMBL3988442, “University of Dundee, Small-Polar-MMV Screening Library” (2021)
Out of some 69,000 compounds screened, about 950 (1.4%) showed an effect of 50% or more. Only a selection was taken, and strong results are over-represented in it overall.

system: Mycobacterium tuberculosis; test: Cornell M. t heat shock assay; assay type: functional, organism-based; design: dose or concentration left out as unconfirmed; also: in the data most compounds retested in dose-response had high values

Compound | Percent Effect
COc1ccc2c(c1)CN(C)C(=O)CCN2CC(O)C(F)(F)F (stereo not given) | 35.74%
CC(C)Nc1nc(N2CCCC2)nc2c1CN(C(C)C)CC2 | 101.9%
Cl.c1cncc(CNCc2cccs2)c1 | 5.045%
O=C(O)C(F)(F)F.O=S(=O)(c1cccs1)N1CCCC2(COCCN(c3cccnc3)C2)C1 (stereo not given) | 1.74%
O=C(NCCc1cccs1)[C@H]1CO[C@H]2CCNC[C@H]2C1.O=C(O)C(F)(F)F | 0.5431%
COC(=O)CSc1nnc(CCNC(=O)OC(C)(C)C)o1 | 12.63%
CNCc1cc(F)ccc1Oc1ccc(Cl)cc1 | -7.892%
CCNc1ncc(C(=O)N2CCOC(CCCc3ccccc3)C2)cn1 (stereo not given) | 13.88%
Cc1ccc(CN2CCC3(CC2)C(=O)N(C)c2ccccc23)s1.O=C(O)C(F)(F)F | 67.96%
O=C(O)CCCC(=O)N1CCC(c2noc3cc(F)ccc23)CC1 | 20.09%
COc1cc(Oc2ncccc2C(F)(F)F)ccc1CN1CCCC1 | 53%
Cl.Fc1cccc(F)c1Cn1c(C2CCNCC2)cc2cccnc21 | -5.947%
Cc1[nH]c2ccccc2c1CCNc1ncnc2c1CCNCC2 | 1.152%
CCCc1nc(CNC2(c3nccs3)CCCC2)cs1 | 94.85%
CC[C@@H]1N(Cc2ccoc2)CCC[C@]12CCC(=O)N2CCOC.O=C(O)C(F)(F)F | -21.47%
CN1C(=O)CCN(C(=O)C2CCCCC2)c2ccccc21 | -13.68%
COC[C@@]12CCC[C@@H]1CN(C(=O)Cc1ccccn1)C2.O=C(O)C(F)(F)F | 12.87%
O=C(Nc1ccc(F)cc1)C1CCc2ccccc2N1 (stereo not given) | 1.641%
Cc1ccc(CNC(C)c2cc(F)ccc2N2CCN(C)CC2)o1 (stereo not given) | -35.24%
CS(=O)(=O)CCC(=O)Nc1cnn(-c2ccccc2Cl)c1 | -2.43%
O=C(O)C(F)(F)F.O=C1COC2(CCN(c3ccccn3)CC2)CN1 | 64.38%
COC(C)(C)Cn1ccnc1-c1cccc(C(C)N(C)C)c1 (stereo not given) | -20.81%
O=C(O)C(F)(F)F.O=C([C@@H]1CCO[C@@H]2CCN(CCc3ccccc3)C[C@@H]21)N1CCCC1 | -24.53%

Compound | Percent Effect
COCCNc1nc(C)nc2c1CCN(C[C@H]1CC[C@@H](N)CC1)CC2 | -33.02%
Cl.Nc1cnn(CC(=O)N2CCCCC2)c1 | -8.542%
COc1cc(C)cc(C(C(=O)O)N(C)Cc2ccon2)c1OC (stereo not given) | 14.77%
O=C(O)C(F)(F)F.O=C(O)C(F)(F)F.O=C(O)C(F)(F)F.O=C1C[C@H]2[C@@H](CCN2Cc2ccccn2)N1Cc1cccnc1 | -6.498%
CC(=O)N1N=C(Cc2ccccc2)OC1C(=O)NCC(=O)OC(C)(C)C (stereo not given) | 11.49%
CC(C)n1cc(N2Cc3nc(N4CCOCC4)ncc3C2=O)cn1 | -21.77%
NC(CC1CCCC1)c1ccc(Oc2ccccc2)cc1 (stereo not given) | 102.825%
COc1cc(C(=O)Nc2nc(C)no2)cc(Cl)c1OC | 101%
CCN1CCC2(C=C(C(=O)NC3CC3)c3ccccc32)CC1.O=C(O)C(F)(F)F | -9.893%
Cn1ccnc1-c1noc(NCc2ccc(Br)cc2)n1 | -1.325%
c1ccc(O[C@H]2C[C@@H]3CN(Cc4cnccn4)C[C@@H]3C2)cc1 | -8.402%
Cc1cnn(CC2CCCN2CCc2nc3ccccc3c(=O)[nH]2)c1 (stereo not given) | 98.35%
Cc1ccc(CN(CCCn2ccnc2)Cc2c(F)cccc2F)s1.O=C(O)CC(O)(CC(=O)O)C(=O)O | 103.6%
COc1cc(CNC(c2ccccc2)c2nccn2C)cc(OC)c1 (stereo not given) | 110.9%
CC(C)Nc1nc(N2CCCC2)nc2c1CN(c1ncc(F)cn1)CC2 | 18.45%
CC[C@@H]1N(C)CCC[C@]12CCC(=O)N2Cc1ccncc1.O=C(O)C(F)(F)F.O=C(O)C(F)(F)F | -9.742%
CCCS(=O)(=O)N1CCC2(CC1)CN(CC1CCOC1)c1ccccc12.O=C(O)C(F)(F)F (stereo not given) | 28.34%
Cc1cccc(CN2CCc3ncnc(C4CC4)c3CC2)n1.O=C(O)C(F)(F)F | -23.65%
CCn1ccnc1CNCC(c1ccc(C)s1)N1CCOCC1 (stereo not given) | -18.67%
COc1ncccc1CN1C[C@H]2CCN(c3ccc(C)nn3)C[C@H]2C1.O=C(O)C(F)(F)F | 16.3%
Cc1ccc(CN2CC[C@@H]3OCCN(Cc4ccncc4)[C@H]3CC2)s1.O=C(O)C(F)(F)F.O=C(O)C(F)(F)F.O=C(O)C(F)(F)F | 43.06%
CCC(=O)N1CCc2[nH]cnc2C12CCN(C(=O)CCS(C)(=O)=O)CC2 | 77.54%
CCC(C)N1CCc2nc(N3CCCC3)nc(NC(C)C)c2C1 (stereo not given) | -2.093%

Compound | Percent Effect
CCOCCNc1nc(C2CCCC2)nc2c1cnn2C | 10.38%
c1ccc2c(c1)CCN(c1ncnc3sc4c(c13)CCNC4)C2 | 12.7%
COc1ncc(C2(O)CCN(Cc3ccc(F)c(F)c3)CC2)c(OC)n1.Cl | 2.429%
Cc1ccc(N2CCCC(c3[nH]ncc3Cc3ccccc3)C2)nn1 (stereo not given) | 8.561%
CSc1ccc(C(=O)N2CC(=O)N(Cc3cccs3)CC(O)C2)cc1 (stereo not given) | 29.81%
O=C(NCc1ccccn1)[C@@H]1COC[C@H]2CN(C3CCC3)C[C@H]21.O=C(O)C(F)(F)F.O=C(O)C(F)(F)F | 3.202%
COCC1CN(CC2CC2)Cc2nccn2C1.O=C(O)C(F)(F)F (stereo not given) | -7.797%
Cc1ccc2c(c1)OCCCC2NCc1nccn1CC(C)C (stereo not given) | 101.9%
Cc1cc(-n2cncn2)n2ncnc2n1 | 61.29%
Cc1cc(NC(C)c2csc(C)n2)n2nc(C)c(C)c2n1 (stereo not given) | 26.88%
Cc1cc(C(=O)NCC2OCCc3cn(CC4CC4)nc32)c(C)[nH]1 (stereo not given) | 105.1%
COc1ccccc1[C@@H]1CN(Cc2ccc3nsnc3c2)C[C@H]1C(=O)O | -17.79%
CSCC(C)C(=O)NCc1c(C)nc2cc(=O)[nH]n2c1C (stereo not given) | 9.376%
Cc1noc(C)c1C(=O)N1Cc2ncn(C)c2C(COCC2CC2)C1.O=C(O)C(F)(F)F (stereo not given) | 16.79%
CCCc1nc(N2CCCCC2)c2c(n1)c(C)nn2CC | -7.298%
O=C(O)C(F)(F)F.O=C(O)C(F)(F)F.O=C(c1cccnc1)N1CCC2(CC1)COC(COc1ccccn1)C2 (stereo not given) | -16.52%
CN(CCCO)Cc1cc(Cl)ccc1OCC(O)CN1CCCCCC1 (stereo not given) | 44.14%
COc1ccc(CN2C[C@H]3CN(c4ccsc4)C(=O)[C@H]3C2)cc1.O=C(O)C(F)(F)F | 16.76%
CC(C)N1CCO[C@H]2CN(C(=O)c3ccsc3)C[C@H]21.O=C(O)C(F)(F)F | -22.87%
Cc1ncc(CN(Cc2ccccn2)Cc2ccccc2Cl)n1C.O=C(O)CC(O)(CC(=O)O)C(=O)O | 34.76%
Cc1ccc(C(C)N(C)Cc2nc3c(cnn3C)c(=O)[nH]2)s1 (stereo not given) | 59.53%
O=C1N(Cc2ccc(F)c(F)c2)CCCC12CCN(C1CCCC1)C2 (stereo not given) | 48.94%
CC(C1CCN(Cc2ccccc2OC(F)F)CC1)N1CCOCC1 (stereo not given) | 90.2%

Compound | Percent Effect
CN(Cc1noc(C2CC2)n1)C1CCN(Cc2ccc(F)c(F)c2)C1 (stereo not given) | -5.311%
O=C(Cc1cnccn1)N1C[C@H]2CC[C@@H]1CN(Cc1cscn1)C2 | -4.902%
CC(c1cccc(-c2ncccc2F)c1)N(C)C (stereo not given) | 76.79%
Cc1ncccc1-c1cc2cccnc2n1CCCNC(=O)C(C)(C)C.Cl | 11.8%
Cn1cc(C[C@H]2[C@H](N3CCOCC3)CCN2C(=O)c2ccco2)cn1.O=C(O)C(F)(F)F | 6.591%
Cc1nc(C)n(CC2CCCN2Cc2nc3ccccc3c(=O)[nH]2)n1 (stereo not given) | -31.26%
CC(C)Oc1ncnc2c1CCN(Cc1ccco1)CC2.O=C(O)C(F)(F)F | -23.01%
Cn1ncc2c(NCCn3cccc3)nc(C3CCCC3)nc21 | -24.81%
O=C1c2cnc(N3CCOCC3)nc2CN1C1CCS(=O)(=O)C1 (stereo not given) | 3.438%
COCCN1CCCn2c(nc(Cn3cncn3)cc2=O)C1.O=C(O)C(F)(F)F | 17.08%
CCc1nnc(CN(C)c2nc(C(C)C)nc3c2cnn3C)o1 | 106.1%
CO[C@H]1C(=O)N(C)C2(CCNCC2)[C@@H]1C(=O)Nc1ccccc1 | 47.74%
Cl.Cn1nc(C2CCN(C(=O)CCN3CCOCC3)CC2)c2cccnc21 | 0.9946%
O=C(O)C(F)(F)F.O=C(O)C(F)(F)F.O=C([C@H]1C[C@H]2OCC[C@H]2N(Cc2cccnc2)C1)N1CCCO1 | -0.4009%
CCN(CC)Cc1ccc(C(=O)N2CCN(CC(C)O)CC2)o1 (stereo not given) | 61.39%
Cc1nc(CN2CCC23CCN(Cc2ccoc2)CC3)cs1 | 94.23%
O=C(O)C(F)(F)F.O=C(c1ncccn1)N1CCC2(CC1)COC(COc1ccccn1)C2 (stereo not given) | -42.8%
Cc1ccc(OCCN(C)C(C)c2cccc(S(N)(=O)=O)c2)cc1 (stereo not given) | -22.37%
COc1coc(C(=O)Nc2nc(-c3ccccn3)cs2)cc1=O | 1.222%
CC(C)CN1C(=O)C2(CCN(Cc3ccc(F)cc3)C2)c2ccccc21 (stereo not given) | 17.34%
CCc1ccc(CN2CC[C@H]3[C@H]2CC(=O)N3Cc2cccc(C)n2)o1.O=C(O)C(F)(F)F.O=C(O)C(F)(F)F | -1.259%
